Compound activity as filed in PubChem BioAssay.
IL-1B inflam inh: blocks inflammasome-driven IL-1 beta release; THP-1 LPS/ATP IL-1B secretion, AlphaLISA, 16 h; stronger effect = lower value; AID 743279; 4.7% of 360,000 active; activity change, % at 57.5 µM; in the data active = activity change below about -50%; inconclusive = mostly about -30% to -49%
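Secreted IL-1B measured by AlphaLISA bead assay after 16 h compound exposure of THP-1 cells; compounds (final up to 57.5 uM) added 1 h before LPS (250 ng/mL) and ATP (1.25 mM) stimulation; lower signal means less secretion.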
BCR signal inh: blocks chronic active B-cell receptor signaling. ABC-DLBCL IkBa-CBG/CBR reporter, luminescence ratio, 4 h. Potency, µM (doses to about 46.1 µM), most hits filed as inhibitors. 0.05% of 340,000 active. AID 493014; active = well fitted inhibition curve with a large enough effect in the signal ratio, with a control signal flat, not every such curve was filed as active; inconclusive = small, poorly fitted or top-dose-only effect, or effect the other way, or a change in a side signal; the % refers to the signal ratio
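TMD8 ABC-DLBCL cells carrying doxycycline-inducible green luciferase fused to IkappaBalpha plus unfused red luciferase were exposed to compounds (up to 46 uM) for 4 hrs at 37C. Activity came from the overlap-corrected green/red luminescence ratio.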
DT40 TDP1 CPT: DT40-hTDP1 cell growth loss with CPT | chicken DT40 Tdp1-/-;hTDP1 cells + 20 nM CPT, ATP luminescence, 48 h | Potency, µM (series often up to 46.2 µM), most hits filed as inhibitors | 12% of 420,000 active | AID 686979; also: nearly all actives have a fitted effect of over 55% in size
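Chicken DT40 Tdp1-/- cells stably complemented with human TDP1 were seeded at 400 cells/well in medium containing 20 nM camptothecin, exposed to pin-transferred compounds, and grown at 37 °C for at least 48 hr. Viability was read as ATP luminescence.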
TDP1 cell noCPT: qHTS for Inhibitors of human tyrosyl-DNA phosphodiesterase 1 (TDP1): qHTS in cells in absence of CPT; 15% of 420,000 active; DT40 Tdp1-/- hTDP1 cells, no CPT, ATP luminescence, 48 h; AID 686978, 2013; Potency, µM (top dose mostly 46.2 µM), actives largely listed as inhibitors; also: nearly all actives have a fitted effect of over 55% in size
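Compound effects on proliferation are scored in DT40 Tdp1-/-;hTDP1 cells in the absence of CPT. ATP levels (CellTiter-Glo luminescence) are recorded after a ≥48 hr, 37 °C incubation.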
SW480 rerep: inducers of DNA re-replication in SW480 colon cancer cells | SW480 DNA re-replication, Hoechst DNA content imaging, 48 h | Potency, µM (titrated, usually from 46.1 µM), usual class: activators | 1.8% of 340,000 active; also: nearly all actives have a fitted effect of over 55% in size
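Compounds, transferred as 23 nL by pin tool, were incubated with cells for 48 hr; DNA content per nucleus was then quantified by Hoechst staining and fluorescence plate imaging.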
MCF10A rerep: induces DNA re-replication in MCF 10a normal breast cells; MCF 10A DNA re-replication, Hoechst nuclear intensity, 48 h; Potency, µM (highest dose often 46.1 µM), most hits filed as activators; 2.9% of 350,000 active; AID 624296; also: nearly all actives have a fitted effect of over 50% in size
Each line names hits and unclear results; the compound was inactive in the other large screens. An excerpt weighted towards active compounds, which were near 19% of everything screened. Unless noted, calls follow the shape of the dose curve; as a rule, active = well fitted curve in the direction sought with a large enough effect; inconclusive = small, poorly fitted or top-dose-only effect, or another doubt; inactive = no such curve, though single readings can be large; an effect the other way counts as inactive or inconclusive.

CN(CCOc1ccc(Cl)cc1)C(=O)c1cccc(S(=O)(=O)N2CCN(c3ccccc3)CC2)c1	DT40 TDP1 CPT 14.6µM, TDP1 cell noCPT 6.51µM (no result: BCR signal inh)
Cc1ccc(OCCC(=O)OC(C)C(=O)Nc2c(C)n(C)n(-c3ccccc3)c2=O)cc1 (centres undefined)	none
COc1cccc(C(=O)NC(=O)Nc2ccc(-n3nc(C(F)(F)F)cc3C(F)(F)F)cc2)c1	none (no result: IL-1B inflam inh, BCR signal inh, SW480 rerep, MCF10A rerep)
COc1ccc(NS(=O)(=O)c2ccc(NC(=O)Cc3cccs3)cc2)cc1	DT40 TDP1 CPT inconclusive, TDP1 cell noCPT 15µM
c1ccc(-c2ccc(CN3C[C@@H]4C(c5ccccc5)C5(c6cccnc6)CC4(C5)[C@H]3c3ccccc3)cc2)cc1 (some centres undefined)	DT40 TDP1 CPT inconclusive, TDP1 cell noCPT inconclusive
CCc1sc(C(=O)N(CCOC)c2c(N)n(Cc3ccccc3)c(=O)[nH]c2=O)cc1C	none (no result: BCR signal inh, SW480 rerep, MCF10A rerep)
COC(=O)c1sccc1NC(=S)N1C(C)CCCC1C (centres undefined)	SW480 rerep inconclusive
O=S(=O)(Nc1ncccn1)c1ccccc1	DT40 TDP1 CPT inconclusive, TDP1 cell noCPT 16µM
COc1cc(C(=O)NCC(c2ccc(N(C)C)cc2)N2CCc3ccccc32)cc(OC)c1OC (centres undefined)	DT40 TDP1 CPT 7.3µM, TDP1 cell noCPT 18µM (no result: IL-1B inflam inh, BCR signal inh, SW480 rerep, MCF10A rerep)
O=C(C1CCCN(S(=O)(=O)c2cccc3nonc23)C1)N1CCN(c2ccccc2Cl)CC1 (centres undefined)	IL-1B inflam inh -51, DT40 TDP1 CPT 23µM, TDP1 cell noCPT 16µM, SW480 rerep inconclusive, MCF10A rerep inconclusive
Cc1ccc(CN2C(=O)c3ccccc3C2c2nnnn2C(C)C)cc1 (centres undefined)	none (no result: BCR signal inh, SW480 rerep, MCF10A rerep)
O=C(COc1coc(CN2CCN(c3ccccc3)CC2)cc1=O)Nc1ccccc1	DT40 TDP1 CPT inconclusive
Cc1cn(C2CCCO2)c(=O)nc1N (centres undefined)	DT40 TDP1 CPT inconclusive (no result: BCR signal inh)
CCOC(=O)c1[nH]c2cc3c(cc2c1NC(=O)CN1CCCC1)OCO3	TDP1 cell noCPT inconclusive
COc1cccc(-c2nc(NC3CCNCC3)c3ccccc3n2)c1	DT40 TDP1 CPT inconclusive, TDP1 cell noCPT 21µM (no result: IL-1B inflam inh, BCR signal inh, SW480 rerep, MCF10A rerep)
C[C@H](CO)N1C[C@H](C)[C@H](CN(C)Cc2ccc(-c3ccccc3)cc2)Oc2ccc(NS(=O)(=O)c3ccccc3)cc2CC1=O	DT40 TDP1 CPT 16µM, TDP1 cell noCPT 18µM
COc1ccc(NC(=O)c2ccc3c(c2)NC(=O)CS3)cc1S(=O)(=O)Nc1ccc(Br)cc1	BCR signal inh inconclusive, DT40 TDP1 CPT inconclusive, TDP1 cell noCPT 29.1µM
COc1c(NC=O)c2c(c([N+](=O)[O-])c1OC)C(=O)OC2	none (no result: BCR signal inh)
Cc1ccc(OCC(=O)c2cc(C)n(-c3cc(C)on3)c2C)c([N+](=O)[O-])n1	DT40 TDP1 CPT 10µM, TDP1 cell noCPT inconclusive, SW480 rerep inconclusive, MCF10A rerep inconclusive
COc1ccc(NCc2nc3ccccc3n2CCOc2ccc(C)cc2)cc1	IL-1B inflam inh -95.1, BCR signal inh inconclusive, DT40 TDP1 CPT 16.4µM, TDP1 cell noCPT 16.4µM, MCF10A rerep 20.6µM
CC1(C(=O)NNC(=O)c2cccc([N+](=O)[O-])c2)CC1(Br)Br (centres undefined)	SW480 rerep inconclusive
Cc1ccc2c(Sc3ccc(Cl)cc3)c(C(=O)N3CCC(C)CC3)[nH]c2c1	DT40 TDP1 CPT 16µM, TDP1 cell noCPT 21µM (no result: IL-1B inflam inh, BCR signal inh, SW480 rerep, MCF10A rerep)
COc1cc(C(=O)NCC(c2cccs2)N2CCOCC2)c([N+](=O)[O-])cc1OC (centres undefined)	none
Cc1cc(NC(=O)c2cc3cccc([N+](=O)[O-])c3[nH]2)ccc1F	BCR signal inh inconclusive, DT40 TDP1 CPT inconclusive, TDP1 cell noCPT 20.6µM
CCc1nnc(SC(C)C(=O)Nc2nccs2)n1C (centres undefined)	none
Cc1ccc(C)c(N(CC(=O)NC2CCCCC2)C(=O)c2snc(C(N)=O)c2N)c1	BCR signal inh inconclusive, DT40 TDP1 CPT inconclusive, MCF10A rerep inconclusive
COc1ccc2c(c1)[C@H]1[C@H](CO2)[C@H](c2ccccc2)[C@]2(C)C(=O)Nc3ccc(C)cc3C(=O)N12	BCR signal inh inconclusive, DT40 TDP1 CPT inconclusive, TDP1 cell noCPT inconclusive, SW480 rerep inconclusive, MCF10A rerep 21µM
Cc1ccc(N2CC(NC(=O)c3cc4ccccc4o3)CC2=O)cc1C (centres undefined)	none (no result: IL-1B inflam inh, SW480 rerep, MCF10A rerep)
CC(/C=C/c1ccc(O)cc1)=NNc1ccccc1	DT40 TDP1 CPT inconclusive, TDP1 cell noCPT inconclusive, SW480 rerep inconclusive, MCF10A rerep 23µM (no result: BCR signal inh)
